Bioassay records deposited in PubChem by National Center for Advancing Translational Sciences (NCATS).
TDP1 cell CPT: DT40-hTDP1 cell growth loss with CPT; chicken DT40 Tdp1-/-;hTDP1 cells + 20 nM CPT, ATP luminescence, 48 h; Potency, µM (titrated, usually from 46.2 µM), inactives show at the top dose activity change, negative = growth inhibition, hits mostly inhibitors; 12% of 420,000 active; further: potency means the concentration at half of the fitted maximal effect; nearly all actives have a fitted effect of over 55% in size
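Chicken DT40 Tdp1-/- cells stably complemented with human TDP1 were seeded at 400 cells/well in medium containing 20 nM camptothecin, exposed to pin-transferred compounds, and grown at 37 °C for at least 48 hr. Viability was read as ATP luminescence.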
TDP1 cell noCPT: qHTS for Inhibitors of human tyrosyl-DNA phosphodiesterase 1 (TDP1): qHTS in cells in absence of CPT; DT40 Tdp1-/- hTDP1 cells, no CPT, ATP luminescence, 48 h; Potency, µM (titrated, usually from 46.2 µM), inactives show at the top dose activity change, negative = growth inhibition, hits mostly inhibitors; 15% of 420,000 active; AID 686978, 2013; further: potency means the concentration at half of the fitted maximal effect; nearly all actives have a fitted effect of over 55% in size
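Growth of hTDP1-complemented DT40 Tdp1-knockout cells is measured by ATP luminescence after at least 48 hr compound exposure at 37 °C, with DMSO substituting for the 20 nM CPT used in the parallel screen.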
HT1080 IDH1KD tx: kills HT-1080 cells with IDH1 knockdown; HT-1080 IDH1 knockdown viability, ATP luminescence, 48 h; Potency, µM (highest dose often 46.1 µM), for the others: at the highest dose activity, negative = toxicity, actives largely listed as cytotoxic; 2% of 360,000 active; AID 686971;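 further: potency means the concentration at half of the fitted maximal effect; 0% = DMSO wells and -100% = cell-free medium wells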
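In this qHTS, HT-1080 cells depleted of IDH1 are exposed for 48 h at 37 °C to compound titrations. Toxicity is scored from CellTiter-Glo luminescence, with DMSO as full viability and medium alone as none.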
HT1080-NT tox: kills 2HG-producing HT-1080-NT fibrosarcoma cells; HT-1080-NT fibrosarcoma viability, CellTiter-Glo ATP luminescence, 48 h; Potency, µM (series often up to 46.1 µM), for inactives: top-dose activity, negative = less viability, most hits filed as cytotoxic; 1.6% of 360,000 active;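 further: NT is the 2HG producing partner of a matched IDH1 knockdown line; potency means the concentration at half of the fitted maximal effect; 0% = DMSO-treated cells and -100% = media-only wells without cells; nearly all actives have a fitted effect of over 55% in size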
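Luminescent CellTiter-Glo readout after 48 hours of compound exposure at 37 degrees C defined viability of HT-1080-NT cells. Activity was normalized to DMSO wells and cell-free media wells; concentration-response curves were fitted and assigned curve classes.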
IL1B secr inh: blocks inflammasome-driven IL-1 beta release | AID 743279 | activity change, % at 57.5 µM | 4.7% of 360,000 active | THP-1 LPS/ATP IL-1B secretion, AlphaLISA, 16 h; stronger effect = lower value; in the data active means activity change below about -50%; inconclusive means mostly about -30% to -49%
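Secreted IL-1B measured by AlphaLISA bead assay after 16 h compound exposure of THP-1 cells; compounds (final up to 57.5 uM) added 1 h before LPS (250 ng/mL) and ATP (1.25 mM) stimulation; lower signal means less secretion.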
* marks the source's active call; other numbers are inactive results; ? = inconclusive; · = not tested or not shown. Sampled rows, rich in hits. Any-hit rate of the full collection: about 19%. Unless noted, the call rests on the fitted dose curve; in most records, active means well fitted curve in the direction sought with a large enough effect; inconclusive means small, poorly fitted or top-dose-only effect, or another doubt; inactive means no such curve, though single readings can be large; an effect the other way counts as inactive or inconclusive. Unless noted, on the % scale 0 is the no-effect control and ±100 the full control effect.

SMILES	TDP1 cell CPT	TDP1 cell noCPT	HT1080 IDH1KD tx	HT1080-NT tox	IL1B secr inh
Cc1ccc(-n2c(=O)c3cccnc3n2CC(=O)Nc2ccc(C)cc2Cl)cc1	?	13µM*	·	·	·
Cc1ccc(C)c(-n2c(-c3csc(C)c3C)n[nH]c2=S)c1	3%	-9%	-9%	0%	28
Cc1nc(N2CCCC2)c2c(C(=O)N3CCN(c4cc(Cl)ccc4C)CC3)c(C)oc2n1	?	18µM*	·	·	·
Cc1ccc(NS(=O)(=O)c2ccc(-c3cc(C)no3)cc2)c(C)c1	4.6µM*	5.8µM*	·	·	·
COc1ccc(Cn2c(C3CC3)nc3ccc(NC(=O)C4CC4)cc3c2=O)cc1	-24%	?	-20%	-19%	-65*
COc1ccc(-c2ccc(C(=O)NCCc3ccccc3)c3occc23)c(C)c1	21µM*	21µM*	?	?	-15
COc1ccc2[nH]cc(CCNC(C)=O)c2c1	-6%	3%	0%	26%	7
CC(C)C[C@H]1CN([C@@H](CC(C)C)CN2CCC[C@H]2CN2C(=O)C(=O)NC[C@@H]2Cc2ccc(O)cc2)C(=O)C(=O)N1CCc1ccccc1	?	?	-6%	-21%	?
CCN(C(=O)CSc1nnc2c3ccccc3n(CC)c2n1)C1CCS(=O)(=O)C1 (stereo not drawn)	-29%	?	-4%	-1%	-3
COc1cccc(CN(C)CC(=O)N2CCN(S(=O)(=O)c3ccccc3)CC2)c1	-6%	-22%	-1%	1%	4
COc1cc2c(cc1OC)C(c1ccccc1)N(C(=O)c1ccccc1)CC2 (stereo not drawn)	?	?	-16%	-15%	?
Cc1nn(CCO)c(N)c1C1(O)C(=O)Nc2c(Cl)cc(Cl)cc21 (stereo not drawn)	4.1µM*	3.3µM*	-12%	-29%	106
COc1ccc(-c2ccc(C(=O)NCc3ccco3)c3occc23)c(C)c1	?	?	?	?	-53*
COC(=O)[C@@]12C[C@@H](CC(=O)N3CCSCC3)C(=O)N(CCc3ccc(OC)c(OC)c3)C1=CCC(C)(C)C2	?	?	1%	2%	?
O=C(Cc1ccccc1)N/N=C/c1ccccn1	-12%	-15%	?	-3%	-3
N#CC1=C(N)NC(SCc2ccc(Br)cc2)=C(C#N)C12CCCCC2	?	?	1%	2%	-10
CCCN1C(=O)C(O)(CC(=O)c2cccc(OC)c2)c2ccccc21 (stereo not drawn)	4.1µM*	3.3µM*	9%	0%	-7
CN1CCN(C(=O)/C=C/c2ccc([N+](=O)[O-])o2)CC1	9.2µM*	15µM*	21µM*	?	-58*
Cc1sc2nc(COC(=O)c3ccc(Cl)c(N)c3)[nH]c(=O)c2c1C	16µM*	7.3µM*	9%	11%	0
O=C(NN=Cc1ccccc1O)C(O)(c1ccccc1)c1ccccc1	23µM*	8.2µM*	?	-10%	58
Cc1cc(OC(C)C(=O)NCC(O)c2ccccc2)c2c(C)cc(=O)oc2c1 (stereo not drawn)	-8%	-5%	1%	10%	8
Cc1cccc(C)c1NC(=O)C(NC(=O)CN1C(=O)c2ccccc2C1=O)c1ccccc1 (stereo not drawn)	26%	-13%	11%	0%	-6
CCOC(=O)c1c(NC(=O)CN2C(=O)NC3(CCCCC3C)C2=O)sc(C)c1C (stereo not drawn)	21µM*	21µM*	-5%	-10%	2
Cc1ccc(NC(=O)Cn2c(=O)oc3ccccc32)c(C)c1	0%	13µM*	-2%	20%	-12
CSc1ncccc1C(=O)Nc1ccc2nc(C)sc2c1	-23%	-2%	15%	30%	-27
Cc1ccc(-c2cc(C(=O)NCCCN3CCCC3)c3ccccc3n2)cc1C	?	29µM*	?	?	-73*
